PubChem BioAssay AID602258 (National Center for Advancing Translational Sciences (NCATS), 2012)
Records with an inconclusive call do not appear. A call without a number means that no potency is given here. The source made the active and inactive calls. Calls come from the whole dose curve; as a rule, active = well fitted activation curve with a large enough effect; inconclusive = small, poorly fitted or top-dose-only effect; inactive = no such curve, though single readings can be large or run the other way.

biological target: Relaxin receptor 2 (Homo sapiens) (UniProt Q8WXD0); test: qHTS Assay for Agonists of the Relaxin Receptor RXFP1: RXFP2 SAR; settings: HEK293 RXFP2 cAMP TR-FRET agonist, 30 min; series mostly up to 78.1 µM
Excerpt: The relaxin hormone is involved in the variety of biological functions in normal tissues and diseases. The role of relaxin is well-established in female reproduction and parturition, mammary gland and endometrial development, maintenance of myometrial quiescence during pregnancy. Relaxin signaling through its G protein-coupled receptor (GPCR) RXFP1 results in ECM remodeling through regulation of collagen deposition, cell invasiveness, proliferation and overall tissue homeostasis. […] Recombinant human relaxin (rhRlx) is currently being tested in clinical trials as a protective agent in congestive heart failure, in treating severe preeclampsia, and as an anti-fibrotic agent in systemic sclerosis. Upon relaxin binding RXFP1 activation leads to the activation of adenylate cyclase (AC) via Gs. cAMP will activate PKA, which phosphorylates many signaling proteins. Thus, detection of cAMP increase is an easy and reliable indication of relaxin receptor activation. To screen for agonists of the relaxin receptor, a HEK293T cell line stably transfected with RXFP1 was used. RXFP1 activation was assayed by changes in cAMP levels as detected with a time-resolved fluorescence energy transfer (TR-FRET) cAMP detection kit. This assay measures activation of a cell expressing RXFP2, another GPCR targeted by relaxin, to determine the selectivity of compounds for RXFP1. NIH Chemical Genomics Center [NCGC] NIH Molecular Libraries Probe Production Centers Network [MLPCN] MLPCN Grant: R03 MH085705-01A1 Assay Submitter (PI): Alexander Agoulnik
This is a cell-based assay for cAMP second messenger response to screen for agonists of the RXFP2 receptor. The assay was conducted in the presence of a PDE4 inhibitor (Ro 20174). The cells were lysed and the cAMP levels were measured with a TR-FRET cAMP kit. Presence of cAMP in the cell lysate disrupts binding between the cryptate-labeled anti-cAMP and d2-labeled cAMP pair, leading to a decrease in the TR-FRET signal. Data were normalized to the controls for basal activity (buffer only) and 100% activity (29 nM porcine relaxin). The EC50 values were determined from concentration-response data modeled with the standard Hill equation 1536-well assay protocol for the HEK293 RXFP2 cAMP assay: (1) Add 3 ul HEK293 RXFP2 cell culture. 2000 cells/well in DMEM/F12, 10% FBS, 1x Pen/Strep (dispensed offline with MultiDrop Combi). (2) Incubate 16-24 hr at 37C, 5% CO2. (3) Add 1 ul 400uM Ro20174 in DPBS, 0.05% BSA, 0.005% Tween 20. (3) Add 23 nl compounds in DMSO solution. Final concentration was 0.5 - 58 uM. (4) Incubate 30 min at 37C, 5% CO2. (5) Add 1 ul cAMP-d2 in lysis buffer (HTRF cAMP HiRange kit, CisBio). (6) Add 1 ul anti-cAMP antibody-cryptate in lysis buffer (HTRF cAMP HiRange kit, CisBio). (7) Incubate 30 min at room temperature. (6) Detect the assay plate in a ViewLux plate reader (PerkinElmer) with Ex=320 nm, Em1=615 nm and Em2=665 nm. Keywords: relaxin, RXFP1, RXFP2, G-protein coupled receptor, cAMP, agonist, high throughput screening, MLSMR, MLSCN, NIH Roadmap, qHTS and NCGC

Chain of Relaxin receptor 2 (Homo sapiens) (Q8WXD0 whole entry, looked up): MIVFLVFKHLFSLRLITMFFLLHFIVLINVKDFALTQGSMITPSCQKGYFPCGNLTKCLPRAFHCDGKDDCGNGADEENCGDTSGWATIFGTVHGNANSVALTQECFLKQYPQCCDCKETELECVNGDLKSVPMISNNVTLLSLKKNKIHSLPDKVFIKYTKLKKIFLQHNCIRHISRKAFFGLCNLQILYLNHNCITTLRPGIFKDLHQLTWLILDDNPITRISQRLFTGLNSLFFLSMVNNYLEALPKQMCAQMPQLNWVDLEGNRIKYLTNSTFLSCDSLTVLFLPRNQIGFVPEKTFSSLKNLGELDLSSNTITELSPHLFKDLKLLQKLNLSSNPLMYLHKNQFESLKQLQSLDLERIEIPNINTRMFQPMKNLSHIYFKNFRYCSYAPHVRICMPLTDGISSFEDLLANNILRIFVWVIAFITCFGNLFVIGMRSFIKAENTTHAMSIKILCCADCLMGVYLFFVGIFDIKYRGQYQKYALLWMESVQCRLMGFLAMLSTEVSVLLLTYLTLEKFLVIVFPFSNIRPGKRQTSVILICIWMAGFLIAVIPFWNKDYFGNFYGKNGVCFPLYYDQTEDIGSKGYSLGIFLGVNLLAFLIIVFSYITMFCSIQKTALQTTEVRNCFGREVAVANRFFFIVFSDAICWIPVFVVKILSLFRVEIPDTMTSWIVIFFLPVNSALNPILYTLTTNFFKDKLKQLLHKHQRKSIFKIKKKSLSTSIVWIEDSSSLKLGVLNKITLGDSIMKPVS

Q: For CCC(CC)C(=O)Nc1ccccc1C(=O)Nc1cccc(C(F)(F)F)c1, which Potency is on record?
A: inactive

Q: How did the Potency turn out when O=C(Nc1cccc(S(=O)(=O)C(F)(F)F)c1)c1ccccc1NC(=O)c1ccccc1OCC(F)(F)F was run?
A: inactive

Q: Which Potency does the source give for CCCOc1ccccc1C(=O)Nc1ccccc1C(=O)Nc1cccc(S(=O)(=O)C(F)(F)F)c1 here?
A: inactive

Q: COc1ccccc1C(=O)N(C)c1ccccc1C(=O)N(C)c1cccc(C(F)(F)F)c1 was tested. Which Potency did it give?
A: inactive

Q: CCOc1ccccc1C(=O)Nc1ccccc1C(=O)Nc1cccc(S(=O)(=O)C(F)(F)F)c1 was tested. Which Potency did it give?
A: 7.47 µM (active)

Q: How did the Potency turn out when O=C(NCc1ccco1)c1ccccc1NC(=O)c1ccccc1NC(=O)C1CCCCC1 was run?
A: inactive

Q: How did the Potency turn out when COc1ccccc1C(=O)Nc1ccccc1C(=O)N(C)c1cccc(C(F)(F)F)c1 was run?
A: inactive

Q: How did the Potency turn out when COc1ccccc1C(=O)Nc1ccccc1C(=O)Nc1cccc(S(=O)(=O)C(F)(F)F)c1 was run?
A: inactive

Q: Which Potency does the source give for O=C(Nc1cccc(C(F)(F)F)c1)c1ccccc1NC(=O)C1CCCCC1 here?
A: inactive

Q: CCCCOc1ccccc1C(=O)Nc1ccccc1C(=O)Nc1cccc(S(=O)(=O)C(F)(F)F)c1 was tested. Which Potency did it give?
A: inactive

Q: With COCCNc1ccccc1C(=O)Nc1cccc(C(F)(F)F)c1 as the compound, how does the Potency read?
A: inactive

Q: For COc1ccccc1-c1ccccc1C(=O)Nc1cccc(C(F)(F)F)c1, which Potency is on record?
A: inactive

Q: COCCOc1ccccc1C(=O)Nc1ccccc1C(=O)Nc1cccc(C(F)(F)F)c1 was tested. Which Potency did it give?
A: 5.29 µM (active)

Q: How did the Potency turn out when CN(C)CCOc1ccccc1C(=O)Nc1ccccc1C(=O)Nc1cccc(C(F)(F)F)c1 was run?
A: inactive

Q: How did the Potency turn out when O=C(Nc1cccc(-c2ccccc2)c1)c1ccccc1NC(=O)C1CCCCC1 was run?
A: inactive

Q: With O=C(Nc1cccc(SC(F)(F)F)c1)c1ccccc1NC(=O)C1CCCCC1 as the compound, how does the Potency read?
A: inactive

Q: How did the Potency turn out when CC(C)Oc1ccccc1C(=O)Nc1ccccc1C(=O)Nc1cccc(C(F)(F)F)c1 was run?
A: inactive

Q: Which Potency does the source give for Cc1cccc(NC(=O)c2ccccc2NC(=O)C2CCCCC2)c1 here?
A: inactive

Q: With CCCCC(=O)Nc1ccccc1C(=O)Nc1cccc(C(F)(F)F)c1 as the compound, how does the Potency read?
A: inactive

Q: For CCOc1ccccc1C(=O)Nc1cnccc1C(=O)Nc1cccc(S(=O)(=O)C(F)(F)F)c1, which Potency is on record?
A: inactive
